Screen size: about 5,500 compounds; about 2,000 (36%) were called active. Roughly 18% stayed inconclusive and do not appear here. Cut-off read from the data, not from the text of the source: active = normalized growth mostly below about 0.91 (no sharp cut-off); inconclusive = no clear call, values can overlap the other calls; inactive = mostly above about 0.92. The list shows a part of the results.
Experiment: chemical genetic growth profiling, strain panel (AID 1159580);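 note: tested at 20 µM; growth read once vehicle control cultures reached saturation at 30 °C; 1 = growth at the plate median or of vehicle wells; lower values mean less growth of the strain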
Conditions: growth OD

Measured: normalized growth

NC1=NCCN1CC(=O)O
inactive: S. cerevisiae deletion strains, locus YJR043C, strain POL32, active compounds read low 0.98 | S. cerevisiae deletion strains, locus YJR066W, strain TOR1, active compounds read low 0.989 | S. cerevisiae deletion strains, locus YKL009W, strain mrt4, active compounds read low 0.968 | S. cerevisiae deletion strains, locus YKL068W, active compounds read low 0.986 | S. cerevisiae deletion strains, locus YKL085W, strain MDH1 (second series), active compounds read low 0.983 | S. cerevisiae deletion strains, locus YKL085W, strain MDH1, active compounds read low 0.983 | S. cerevisiae deletion strains, locus YKL160W, strain elf1, active compounds read low 1.04 | S. cerevisiae deletion strains, locus YKL190W, strain CNB1, active compounds read low 0.978 | S. cerevisiae deletion strains, locus YKR001C, strain vps1, active compounds read low 0.989 | S. cerevisiae deletion strains, locus YKR026C, strain gcn3, active compounds read low 1.03 | S. cerevisiae deletion strains, locus YKR091W, strain srl3, active compounds read low 1.01 | S. cerevisiae deletion strains, locus YLL001W, strain dnm1, active compounds read low 0.984 | S. cerevisiae deletion strains, locus YLL026W, active compounds read low 1.01 | S. cerevisiae deletion strains, locus YLL041C, strain sdh2, active compounds read low 1.01 | S. cerevisiae deletion strains, locus YLR027C, strain aat2, active compounds read low 1.02 | S. cerevisiae deletion strains, locus YLR039C, strain RIC1, active compounds read low 0.964 | S. cerevisiae deletion strains, locus YLR058C, strain SHM2, active compounds read low 0.975 | S. cerevisiae deletion strains, locus YLR102C, strain apc9, active compounds read low 0.986 | S. cerevisiae deletion strains, locus YLR113W, strain HOG1, active compounds read low 0.983 | S. cerevisiae deletion strains, locus YLR221C, strain rsa3, active compounds read low 0.987 | S. cerevisiae deletion strains, locus YLR258W, strain gsy2, active compounds read low 0.996 | S. cerevisiae deletion strains, locus YLR262C, strain YPT6 (second series), active compounds read low 1.02 | S. cerevisiae deletion strains, locus YLR262C, strain YPT6, active compounds read low 0.958 | S. cerevisiae deletion strains, locus YLR268W, strain sec22, active compounds read low 0.99 | S. cerevisiae deletion strains, locus YLR320W, strain mms22, active compounds read low 0.957 | S. cerevisiae deletion strains, locus YLR330W, strain CHS5, active compounds read low 1 | S. cerevisiae deletion strains, locus YLR342W, strain FKS1 (second series), active compounds read low 1.01 | S. cerevisiae deletion strains, locus YLR342W, strain FKS1, active compounds read low 1.02 | S. cerevisiae deletion strains, locus YLR357W, strain rsc2, active compounds read low 1.03 | S. cerevisiae deletion strains, locus YLR370C, strain arc18, active compounds read low 1.01 | S. cerevisiae deletion strains, locus YLR371W, strain rom2, active compounds read low 0.996 | S. cerevisiae deletion strains, locus YLR384C, strain iki3, active compounds read low 1.01 | S. cerevisiae deletion strains, locus YLR418C, strain cdc73, active compounds read low 0.995 | S. cerevisiae deletion strains, locus YML016C, strain PPZ1, active compounds read low 0.986 | S. cerevisiae deletion strains, locus YML032C, strain rad52, active compounds read low 0.994 | S. cerevisiae deletion strains, locus YML120C, strain ndi1, active compounds read low 0.998 | S. cerevisiae deletion strains, locus YML124C, strain tub3, active compounds read low 0.995 | S. cerevisiae deletion strains, locus YMR058W, strain fet3, active compounds read low 1.02 | S. cerevisiae deletion strains, locus YMR078C, strain ctf18, active compounds read low 0.994 | S. cerevisiae deletion strains, locus YMR125W, strain sto1, active compounds read low 1.02 | S. cerevisiae deletion strains, locus YMR129W, active compounds read low 1 | S. cerevisiae deletion strains, locus YMR205C, strain PFK2, active compounds read low 1.02 | S. cerevisiae deletion strains, locus YMR223W, strain ubp8, active compounds read low 0.992 | S. cerevisiae deletion strains, locus YMR231W, strain pep5, active compounds read low 1.02 | S. cerevisiae deletion strains, locus YMR307W, strain GAS1, active compounds read low 1.05 | S. cerevisiae deletion strains, locus YNL067W, strain RPL9B, active compounds read low 0.966 | S. cerevisiae deletion strains, locus YNL071W, strain lat1, active compounds read low 0.983 | S. cerevisiae deletion strains, locus YNL153C, strain GIM3, active compounds read low 0.989 | S. cerevisiae deletion strains, locus YNL183C, strain NPR1, active compounds read low 0.919 | S. cerevisiae deletion strains, locus YNL209W, strain ssb2, active compounds read low 1.03 | S. cerevisiae deletion strains, locus YNL233W, strain BNI4, active compounds read low 0.974 | S. cerevisiae deletion strains, locus YNL248C, strain rpa49, active compounds read low 1.03 | S. cerevisiae deletion strains, locus YNL250W, strain rad50, active compounds read low 0.973 | S. cerevisiae deletion strains, locus YNL271C, strain bni1, active compounds read low 0.998 | S. cerevisiae deletion strains, locus YNL298W, strain CLA4, active compounds read low 0.996 | S. cerevisiae deletion strains, locus YNL307C, strain MCK1, active compounds read low 0.993 | S. cerevisiae deletion strains, locus YNL322C, strain KRE1 (second series), active compounds read low 1.02 | S. cerevisiae deletion strains, locus YNR049C, strain mso1, active compounds read low 1.01 | S. cerevisiae deletion strains, locus YNR052C, strain pop2, active compounds read low 0.998 | S. cerevisiae deletion strains, locus YOL006C, strain TOP1, active compounds read low 0.944 | S. cerevisiae deletion strains, locus YOL012C, strain htz1 0.788 | S. cerevisiae deletion strains, locus YOL147C, strain pex11, active compounds read low 0.995 | S. cerevisiae deletion strains, locus YOR001W, strain rrp6, active compounds read low 0.966 | S. cerevisiae deletion strains, locus YOR061W, strain CKA2, active compounds read low 0.958 | S. cerevisiae deletion strains, locus YOR069W, strain VPS5, active compounds read low 0.995 | S. cerevisiae deletion strains, locus YOR070C, strain gyp1, active compounds read low 1.02 | S. cerevisiae deletion strains, locus YOR080W, strain dia2, active compounds read low 1.03 | S. cerevisiae deletion strains, locus YOR083W, strain WHI5, active compounds read low 0.959 | S. cerevisiae deletion strains, locus YOR106W, strain vam3, active compounds read low 1.03 | S. cerevisiae deletion strains, locus YOR136W, strain idh2, active compounds read low 0.986 | S. cerevisiae deletion strains, locus YOR144C, strain elg1, active compounds read low 0.992 | S. cerevisiae deletion strains, locus YOR184W, strain ser1, active compounds read low 1.01 | S. cerevisiae deletion strains, locus YOR231W, strain MKK1, active compounds read low 0.966 | S. cerevisiae deletion strains, locus YOR265W, strain rbl2, active compounds read low 0.994 | S. cerevisiae deletion strains, locus YOR270C, strain vph1, active compounds read low 0.924 | S. cerevisiae deletion strains, locus YOR290C, strain snf2, active compounds read low 1.01 | S. cerevisiae deletion strains, locus YOR316C, strain cot1, active compounds read low 0.989 | S. cerevisiae deletion strains, locus YPL051W, strain arl3, active compounds read low 0.997 | S. cerevisiae deletion strains, locus YPL055C, strain LGE1, active compounds read low 0.918 | S. cerevisiae deletion strains, locus YPL078C, strain atp4, active compounds read low 1.03 | S. cerevisiae deletion strains, locus YPL106C, strain sse1, active compounds read low 1.01 | S. cerevisiae deletion strains, locus YPL240C, strain hsp82, active compounds read low 1.01 | S. cerevisiae deletion strains, locus YPL256C, strain CLN2, active compounds read low 0.953 | S. cerevisiae deletion strains, locus YPR119W, strain clb2, active compounds read low 0.983 | S. cerevisiae deletion strains, locus YPR141C, strain kar3, active compounds read low 0.988 | S. cerevisiae deletion strains, locus YPR163C, strain tif3, active compounds read low 0.986 | S. cerevisiae deletion strains, locus YPR167C, strain met16, active compounds read low 0.993 | S. cerevisiae deletion strains, strain wtn01, active compounds read low 0.995 | S. cerevisiae strains, strain wild type, active compounds read low 0.982
